Test results as given in ChEMBL document CHEMBL1961873, “Compounds: GSK PKIS; Assays: Nanosyn kinase panel” (2012).
“And” between values parts separate entries of the source, which are not always exact repeats. Identical values can stand only once.

Legend:
[1] = biological target: Leukocyte tyrosine kinase receptor (Homo sapiens) (UniProt P29376); details: at 1 µM;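 note: each value is the mean inhibition of LTK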
[2] = biological target: Tyrosine-protein kinase Lyn (Homo sapiens) (UniProt P07948); details: at 0.1 µM
Sequence of Tyrosine-protein kinase Lyn (Homo sapiens) (P07948 2-512 limits assumed): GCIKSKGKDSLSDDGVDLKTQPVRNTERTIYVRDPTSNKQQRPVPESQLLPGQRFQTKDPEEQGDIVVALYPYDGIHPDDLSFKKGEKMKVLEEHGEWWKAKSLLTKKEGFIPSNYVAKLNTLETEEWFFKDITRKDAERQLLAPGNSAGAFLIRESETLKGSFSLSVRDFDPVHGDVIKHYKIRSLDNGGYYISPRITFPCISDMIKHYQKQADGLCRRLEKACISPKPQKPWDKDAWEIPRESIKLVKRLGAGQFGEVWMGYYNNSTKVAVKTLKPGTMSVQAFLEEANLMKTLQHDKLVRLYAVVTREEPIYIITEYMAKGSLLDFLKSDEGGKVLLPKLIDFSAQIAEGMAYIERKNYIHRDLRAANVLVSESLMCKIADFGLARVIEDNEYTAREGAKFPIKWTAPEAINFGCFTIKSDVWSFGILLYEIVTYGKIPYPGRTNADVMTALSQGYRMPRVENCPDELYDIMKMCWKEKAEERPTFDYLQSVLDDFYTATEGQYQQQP

[3] = biological target: Tyrosine-protein kinase Lyn (Homo sapiens) (UniProt P07948); details: at 1 µM
[4] = biological target: Tyrosine-protein kinase Lyn (Homo sapiens) (UniProt P07948); details: at 0.1 µM; remark: listed apart in the source
[5] = biological target: Tyrosine-protein kinase Lyn (Homo sapiens) (UniProt P07948); details: at 1 µM; remark: listed apart in the source
[6] = biological target: T1, Tyrosine-protein kinase Mer (Homo sapiens) (UniProt Q12866); details: at 0.1 µM
T1 sequence (whole entry): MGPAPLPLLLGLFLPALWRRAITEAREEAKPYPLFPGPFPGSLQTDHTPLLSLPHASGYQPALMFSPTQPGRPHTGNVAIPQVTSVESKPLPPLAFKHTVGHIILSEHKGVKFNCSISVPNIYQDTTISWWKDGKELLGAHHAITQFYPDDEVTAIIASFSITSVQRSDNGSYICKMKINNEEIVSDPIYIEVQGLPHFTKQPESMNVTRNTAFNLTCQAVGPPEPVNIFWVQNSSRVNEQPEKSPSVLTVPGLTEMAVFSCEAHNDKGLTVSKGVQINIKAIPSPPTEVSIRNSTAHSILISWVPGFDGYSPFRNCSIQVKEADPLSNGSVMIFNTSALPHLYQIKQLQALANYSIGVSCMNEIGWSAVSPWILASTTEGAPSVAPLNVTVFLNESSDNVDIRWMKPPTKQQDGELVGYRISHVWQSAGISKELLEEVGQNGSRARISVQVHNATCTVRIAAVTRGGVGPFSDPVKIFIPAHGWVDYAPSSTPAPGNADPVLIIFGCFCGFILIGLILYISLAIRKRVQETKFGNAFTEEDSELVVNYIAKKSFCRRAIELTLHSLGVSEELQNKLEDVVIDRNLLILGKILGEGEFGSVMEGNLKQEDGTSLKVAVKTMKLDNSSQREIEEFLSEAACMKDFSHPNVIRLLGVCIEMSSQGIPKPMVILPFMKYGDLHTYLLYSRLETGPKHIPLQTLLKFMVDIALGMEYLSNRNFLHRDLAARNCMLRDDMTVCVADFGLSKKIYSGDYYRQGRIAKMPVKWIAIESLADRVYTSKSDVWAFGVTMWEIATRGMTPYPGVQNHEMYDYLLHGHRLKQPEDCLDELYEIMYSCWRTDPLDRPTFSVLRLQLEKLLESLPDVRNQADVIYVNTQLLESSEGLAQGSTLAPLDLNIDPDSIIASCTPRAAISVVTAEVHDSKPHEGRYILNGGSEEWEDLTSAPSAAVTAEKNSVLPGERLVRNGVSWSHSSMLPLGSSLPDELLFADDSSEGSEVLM

[7] = biological target: T1, Tyrosine-protein kinase Mer (Homo sapiens); details: at 1 µM
[8] = biological target: Hepatocyte growth factor receptor (Homo sapiens) (UniProt P08581); details: at 0.1 µM
[9] = biological target: Hepatocyte growth factor receptor (Homo sapiens) (UniProt P08581); details: at 1 µM
[10] = biological target: T2, Muscle, skeletal receptor tyrosine-protein kinase (Homo sapiens) (UniProt O15146); details: at 0.1 µM
T2 sequence (whole entry): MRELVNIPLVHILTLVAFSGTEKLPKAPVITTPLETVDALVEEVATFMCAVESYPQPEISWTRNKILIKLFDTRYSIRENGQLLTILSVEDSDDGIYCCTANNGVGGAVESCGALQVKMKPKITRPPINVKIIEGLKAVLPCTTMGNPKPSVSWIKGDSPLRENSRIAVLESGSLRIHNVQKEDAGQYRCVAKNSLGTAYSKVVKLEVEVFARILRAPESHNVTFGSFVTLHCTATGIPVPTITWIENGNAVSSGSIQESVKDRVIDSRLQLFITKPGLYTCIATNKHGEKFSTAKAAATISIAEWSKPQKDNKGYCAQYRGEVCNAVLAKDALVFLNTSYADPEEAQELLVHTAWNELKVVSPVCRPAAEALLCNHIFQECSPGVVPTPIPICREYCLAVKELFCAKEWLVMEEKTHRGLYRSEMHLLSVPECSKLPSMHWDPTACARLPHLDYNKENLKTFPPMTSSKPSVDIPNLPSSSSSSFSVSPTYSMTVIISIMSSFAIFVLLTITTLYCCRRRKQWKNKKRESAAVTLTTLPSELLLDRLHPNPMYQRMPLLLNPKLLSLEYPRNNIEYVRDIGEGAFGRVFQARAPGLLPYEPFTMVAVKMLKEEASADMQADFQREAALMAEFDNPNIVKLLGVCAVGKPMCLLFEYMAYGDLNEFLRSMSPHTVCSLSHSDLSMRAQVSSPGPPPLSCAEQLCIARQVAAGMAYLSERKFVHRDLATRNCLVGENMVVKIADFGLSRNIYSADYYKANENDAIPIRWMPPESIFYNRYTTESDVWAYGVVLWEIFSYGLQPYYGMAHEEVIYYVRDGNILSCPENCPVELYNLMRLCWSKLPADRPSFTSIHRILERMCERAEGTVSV

[11] = biological target: T2, Muscle, skeletal receptor tyrosine-protein kinase (Homo sapiens); details: at 1 µM
[12] = biological target: Platelet-derived growth factor receptor alpha (Homo sapiens) (UniProt P16234); details: at 0.1 µM
[13] = biological target: Platelet-derived growth factor receptor alpha (Homo sapiens) (UniProt P16234); details: at 1 µM
[14] = test system: Platelet-derived growth factor receptor alpha (Homo sapiens), P16234 [D842V]; details: at 0.1 µM
Sequence of Platelet-derived growth factor receptor alpha (Homo sapiens), P16234 [D842V] (P16234 whole entry D842V): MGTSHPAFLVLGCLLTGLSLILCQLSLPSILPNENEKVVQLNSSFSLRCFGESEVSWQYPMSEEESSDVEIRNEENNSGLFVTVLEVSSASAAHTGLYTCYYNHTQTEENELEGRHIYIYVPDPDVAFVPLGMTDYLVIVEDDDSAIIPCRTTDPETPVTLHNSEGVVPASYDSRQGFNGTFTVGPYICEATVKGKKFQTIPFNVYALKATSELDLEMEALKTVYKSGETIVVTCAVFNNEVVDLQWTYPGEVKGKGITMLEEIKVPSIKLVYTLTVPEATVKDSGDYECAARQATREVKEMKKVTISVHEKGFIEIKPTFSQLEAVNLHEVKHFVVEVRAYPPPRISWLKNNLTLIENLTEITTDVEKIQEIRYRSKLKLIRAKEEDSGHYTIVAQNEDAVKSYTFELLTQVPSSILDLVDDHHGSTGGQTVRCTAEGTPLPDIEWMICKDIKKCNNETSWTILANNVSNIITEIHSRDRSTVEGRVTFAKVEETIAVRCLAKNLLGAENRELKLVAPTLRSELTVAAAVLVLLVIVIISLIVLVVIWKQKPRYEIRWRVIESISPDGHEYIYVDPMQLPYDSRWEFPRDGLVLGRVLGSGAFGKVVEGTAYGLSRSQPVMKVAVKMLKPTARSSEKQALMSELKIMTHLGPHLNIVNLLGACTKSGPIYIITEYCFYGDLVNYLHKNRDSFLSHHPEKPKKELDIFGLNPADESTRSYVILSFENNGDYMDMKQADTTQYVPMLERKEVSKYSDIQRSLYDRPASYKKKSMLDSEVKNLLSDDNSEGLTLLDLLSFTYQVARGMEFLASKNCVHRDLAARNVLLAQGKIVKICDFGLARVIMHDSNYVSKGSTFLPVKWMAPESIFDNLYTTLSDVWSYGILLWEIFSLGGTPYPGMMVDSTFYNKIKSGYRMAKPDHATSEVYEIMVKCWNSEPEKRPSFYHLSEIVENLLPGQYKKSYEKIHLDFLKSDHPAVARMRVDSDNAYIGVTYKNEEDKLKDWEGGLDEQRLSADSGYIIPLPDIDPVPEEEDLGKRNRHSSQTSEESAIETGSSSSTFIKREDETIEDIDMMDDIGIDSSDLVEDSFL

[15] = test system: Platelet-derived growth factor receptor alpha (Homo sapiens), P16234 [D842V]; details: at 1 µM
[16] = test system: Platelet-derived growth factor receptor alpha (Homo sapiens), P16234 [T674I]; details: at 0.1 µM
Sequence of Platelet-derived growth factor receptor alpha (Homo sapiens), P16234 [T674I] (P16234 whole entry T674I): as the sequence (P16234 whole entry D842V) above, with T674I, V842D counted along it

[17] = test system: Platelet-derived growth factor receptor alpha (Homo sapiens), P16234 [T674I]; details: at 1 µM
[18] = test system: Platelet-derived growth factor receptor alpha (Homo sapiens), P16234 [V561D]; details: at 0.1 µM
[19] = test system: Platelet-derived growth factor receptor alpha (Homo sapiens), P16234 [V561D]; details: at 1 µM
[20] = biological target: Platelet-derived growth factor receptor beta (Homo sapiens) (UniProt P09619); details: at 0.1 µM;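 note: reported value is the mean percent inhibition of the kinase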
Sequence of Platelet-derived growth factor receptor beta (Homo sapiens) (P09619 whole entry): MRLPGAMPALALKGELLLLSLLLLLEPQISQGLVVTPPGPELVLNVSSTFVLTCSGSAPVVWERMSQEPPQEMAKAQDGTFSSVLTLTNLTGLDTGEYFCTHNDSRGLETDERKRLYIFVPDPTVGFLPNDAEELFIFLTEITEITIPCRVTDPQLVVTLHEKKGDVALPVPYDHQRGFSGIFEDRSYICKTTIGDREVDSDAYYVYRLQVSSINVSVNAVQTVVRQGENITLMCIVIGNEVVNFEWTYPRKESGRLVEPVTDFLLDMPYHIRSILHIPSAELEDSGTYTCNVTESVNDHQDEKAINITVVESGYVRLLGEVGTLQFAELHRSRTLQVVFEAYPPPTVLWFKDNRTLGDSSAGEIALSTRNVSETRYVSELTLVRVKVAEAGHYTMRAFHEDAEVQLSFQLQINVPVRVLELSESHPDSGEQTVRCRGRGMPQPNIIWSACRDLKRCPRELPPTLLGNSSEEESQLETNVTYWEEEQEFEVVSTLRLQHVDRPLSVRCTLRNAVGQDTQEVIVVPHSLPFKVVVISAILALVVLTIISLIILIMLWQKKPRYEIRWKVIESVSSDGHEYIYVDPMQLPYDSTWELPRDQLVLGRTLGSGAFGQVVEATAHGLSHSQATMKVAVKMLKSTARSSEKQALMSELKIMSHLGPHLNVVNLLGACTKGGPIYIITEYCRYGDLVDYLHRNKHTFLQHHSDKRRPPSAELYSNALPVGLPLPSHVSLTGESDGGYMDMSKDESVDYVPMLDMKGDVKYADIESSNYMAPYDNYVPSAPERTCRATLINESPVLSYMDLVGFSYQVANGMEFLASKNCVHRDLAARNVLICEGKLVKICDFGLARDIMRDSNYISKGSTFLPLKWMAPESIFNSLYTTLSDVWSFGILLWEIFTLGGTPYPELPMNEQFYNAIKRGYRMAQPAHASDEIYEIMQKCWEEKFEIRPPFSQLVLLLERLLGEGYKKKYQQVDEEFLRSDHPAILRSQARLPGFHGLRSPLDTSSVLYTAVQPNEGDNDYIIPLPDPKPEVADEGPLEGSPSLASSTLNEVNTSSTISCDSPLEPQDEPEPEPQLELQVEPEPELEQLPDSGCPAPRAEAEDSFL

Sequence of Leukocyte tyrosine kinase receptor (Homo sapiens) (P29376 whole entry): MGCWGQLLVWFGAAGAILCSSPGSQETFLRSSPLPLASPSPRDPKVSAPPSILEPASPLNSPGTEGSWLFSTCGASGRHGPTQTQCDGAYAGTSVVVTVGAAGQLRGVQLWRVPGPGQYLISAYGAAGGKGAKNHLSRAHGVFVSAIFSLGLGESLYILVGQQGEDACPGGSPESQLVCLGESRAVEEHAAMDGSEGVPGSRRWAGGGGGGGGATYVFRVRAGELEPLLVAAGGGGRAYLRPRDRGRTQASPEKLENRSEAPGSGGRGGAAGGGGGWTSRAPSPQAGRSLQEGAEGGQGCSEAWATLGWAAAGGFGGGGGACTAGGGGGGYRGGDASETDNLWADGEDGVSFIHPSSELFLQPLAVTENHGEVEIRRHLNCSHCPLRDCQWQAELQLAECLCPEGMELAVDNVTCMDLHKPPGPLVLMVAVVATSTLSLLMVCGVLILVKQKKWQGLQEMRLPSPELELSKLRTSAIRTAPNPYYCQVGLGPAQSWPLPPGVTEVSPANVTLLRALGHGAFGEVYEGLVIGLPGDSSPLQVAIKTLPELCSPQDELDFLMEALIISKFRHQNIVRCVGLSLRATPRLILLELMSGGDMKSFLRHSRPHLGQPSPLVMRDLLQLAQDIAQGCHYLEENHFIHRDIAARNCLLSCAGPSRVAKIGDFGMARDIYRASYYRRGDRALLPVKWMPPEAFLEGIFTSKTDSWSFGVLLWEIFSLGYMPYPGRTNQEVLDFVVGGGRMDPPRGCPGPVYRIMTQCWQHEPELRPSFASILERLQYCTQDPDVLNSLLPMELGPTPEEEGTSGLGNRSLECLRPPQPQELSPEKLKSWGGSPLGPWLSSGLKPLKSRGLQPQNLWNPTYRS

Row | SMILES | inhibition [1] | inhibition [2] | inhibition [3] | inhibition [4] | inhibition [5] | inhibition [6] | inhibition [7] | inhibition [8] | inhibition [9] | inhibition [10] | inhibition [11] | inhibition [12] | inhibition [13] | inhibition [14] | inhibition [15] | inhibition [16] | inhibition [17] | inhibition [18] | inhibition [19] | inhibition [20]
1 | COC(=O)Nc1nc2cc(Oc3ccc(NC(=O)Nc4ccccc4)cc3)ccc2[nH]1 | 4.01% | 3.96% | 8.66% | 2.63% | 6.73% | 1.34% | 2.99% | 2.87% | 18.7% | 3.96% | 2.88% | 38.5% | 66.6% | 0.57% | 5.23% | 53% | 93.9% | 62.7% | 84.8% | 7.12%
2 | NS(=O)(=O)c1ccc(N/N=C2\C(=O)Nc3ccc(C(=O)NCc4ccncc4)cc32)cc1 | 2.51% | 5.87% | 17.7% | 3.02% | 14.7% | 1.29% | 1.37% | 5.14% | 13% | 9.84% | 21.9% | 23.6% | 69.4% | 18.8% | 71.5% | 3.72% | 16.9% | 15.6% | 61.3% | 45.6%
3 | CC1=C(C(=O)Nc2ccc3[nH]ncc3c2)C(c2ccc(F)cc2)N=C(c2ccc(C(F)(F)F)nc2)N1 (stereo not drawn) | 3.48% | 2.25% | 5.17% | 0.9% | 3.68% | 1.51% | 2.57% | 3.67% | 2.53% | 2.32% | 5.28% | 6.34% | 8.66% | 2.97% | 3.35% | 3.34% | 4.17% | 3.03% | 3.17% | 1.04%
4 | Nc1ncnc2occ(-c3ccc(NC(=O)Nc4cc(C(F)(F)F)ccc4F)cc3)c12 | 53.6% and 34% | 20.4% and 9.18% | 73.7% and 57.2% | 17.2% and 6.3% | 70.5% and 53.6% | 4.87% and 1.22% | 34.7% and 21.6% | 11% and 2.19% | 29.8% and 11% | 87.2% and 84.2% | 94.1% and 97.6% | 80.4% and 68.5% | 93.4% and 90.3% | 17% and 8.08% |  | 75.6% and 72.8% | 97.9% and 83% | 88.8% and 81.8% | 97.9% and 96.5% | 48.5% and 28.9%
5 | COc1cc(N2CCN(C(C)C)CC2)ccc1Nc1nc(Nc2cccc(F)c2C(=O)O)c2cc[nH]c2n1 | 91.8% | 4.91% | 8.65% | 3.03% | 6.2% | 1.01% | 4.62% | 9.65% | 1.52% | 4.22% | 10.5% | 11.3% | 12.8% | 3.04% | 3.08% | 7.14% | 8.84% | 5.91% | 5.37% | 7.62%
6 | CS(=O)(=O)CCNCc1ccoc1-c1ccc2ncnc(Nc3ccc(OCc4ccccc4)cc3)c2c1 | 1.37% | 2.38% | 4.27% | 1.69% | 4.32% | 3.82% | 25.2% | 3.02% | 4.88% | 1.36% | 3.07% | 7.98% | 15.1% | -0.69% | 2.14% | 4.43% | 8.96% | 1.67% | 7.53% | 0.39%
7 | CNC(=O)c1cncc(/C=C/c2ccccc2C)c1 | 2.98% | 7.42% | 18.9% | 3.73% | 14.9% | -0.15% | 1.66% | 9.7% | 5.5% | 3.91% | 3.97% | 11.8% | 17.8% | 3.85% | 5.79% | 4.91% | 5.69% | 4.75% | 17% | 6.6%
8 | CCS(=O)(=O)c1ccc(OC)c(Nc2ncc(-c3cccc(F)c3)o2)c1 | 6.89% | 32.5% | 78.7% | 26.3% | 75.4% | 2.9% | 9.7% | 6.73% | 5.27% | 3.58% | 16.3% | 21.1% | 70.7% | 11.3% | 41.5% | 5.36% | 17.3% | 21.4% | 68.7% | 35.7%
9 | COc1cccc(-n2ncc3c(N/N=C/c4ccc(C(=O)NCCN(C)C)cc4)ncnc32)c1 | 4.37% | 56.9% | 88.1% | 51% | 86.3% | 16.8% | 59.3% | 12.9% | 55.7% | 40.4% | 80.3% | 42.3% | 74.1% | 55.7% | 88.8% | 20.5% | 78.5% | 44% | 85.5% | 62.4%
10 | CN(C)CCNC(=O)Nc1ccc(N(C)c2ccnc(Nc3ccc(CS(C)(=O)=O)cc3)n2)cc1 | 10.1% | 5.57% | 9.57% | 2.36% | 7.59% | 0.57% | 4.35% | 5.93% | 25.4% | 3.67% | 10.1% | 19.4% | 54% | 9.49% | 36.1% | 9.77% | 42.5% | 39.2% | 67.4% | 28.4%
11 | Cc1c2ccc(N(C)c3ccnc(Nc4cccc(S(N)(=O)=O)c4)n3)cc2nn1C | 24.1% | 41.3% | 83.6% | 36.3% | 80.7% | 17.7% | 61.9% | 10.6% | 28.1% | 2.38% | 5.12% | 63.5% | 86.5% | 13.9% | 57.9% | 77% | 96.5% | 71.5% | 92.5% | 53.9%
12 | COc1ccccc1-c1cc(/C=C2\C(=O)Nc3ncc(Br)cc32)cc(Br)c1O | 5.69% | 6% | 14.4% | 4.58% | 9.46% | 3.28% | 7.77% | 1.57% | 4.03% | 1.98% | 5.9% | 11.6% | 16.9% | 2.43% | 5.41% | 8.02% | 8.24% | 2.82% | 15.2% | 6.48%
13 | COc1ccc(-c2nn3ncccc3c2-c2ccnc(Nc3ccc(F)c(F)c3)n2)cc1 | 5.06% | 6.17% | 21.3% | 3.08% | 17.7% | 1.6% | 7.43% | 1.87% | 8.73% | 3.13% | 3.15% | 14.7% | 17.7% |  | 8.96% | 10.3% | 11.2% | 7.34% | 11.3% | 9.04%
14 | Nc1nccc(-c2c(-c3ccc(F)cc3)ncn2C2CCNCC2)n1 | -1.33% and 1.18% | -0.63% and 1.67% | 9.44% and 9.35% | -1.82% and 1.01% | 7.55% and 6.33% | 0.83% and 0.35% | 2.87% and 1.44% | -2.37% and 2.87% | -2.98% and 4.72% | -3.15% and 1.87% | 4.78% and 1.25% | 1.26% and 2.55% | 32.6% and 7.91% | 3.48% and 2.03% | 9.35% and 6.11% | -2.56% and 3.91% | 1.13% and 1.39% | 4.62% and 3.92% | 19.5% and 6.51% | 3.91% and 1.3%
